# Assay results as given in PubChem BioAssay AID1851 (National Center for Advancing Translational Sciences (NCATS), 2009).
# Values joined by “and” are separate entries in the source; they are usually repeats but may differ in a detail not shown here. Equal entries are not always repeated. The whole screen tested about 16,000 compounds, of which about 2,600 (16%) were called active. Another 20% or so got no clear call; they are omitted. Not all results are given here. Values without a mark were called inactive. Calls come from the whole dose curve; as a rule, active = well fitted curve in the direction sought with a large enough effect; inconclusive = small, poorly fitted or top-dose-only effect, or effect the other way; inactive = no such curve, though single readings can be large or run the other way.
# Target: Cytochrome P450 2D6 (Homo sapiens) (UniProt P10635)
# Sequence (P10635 whole entry, looked up): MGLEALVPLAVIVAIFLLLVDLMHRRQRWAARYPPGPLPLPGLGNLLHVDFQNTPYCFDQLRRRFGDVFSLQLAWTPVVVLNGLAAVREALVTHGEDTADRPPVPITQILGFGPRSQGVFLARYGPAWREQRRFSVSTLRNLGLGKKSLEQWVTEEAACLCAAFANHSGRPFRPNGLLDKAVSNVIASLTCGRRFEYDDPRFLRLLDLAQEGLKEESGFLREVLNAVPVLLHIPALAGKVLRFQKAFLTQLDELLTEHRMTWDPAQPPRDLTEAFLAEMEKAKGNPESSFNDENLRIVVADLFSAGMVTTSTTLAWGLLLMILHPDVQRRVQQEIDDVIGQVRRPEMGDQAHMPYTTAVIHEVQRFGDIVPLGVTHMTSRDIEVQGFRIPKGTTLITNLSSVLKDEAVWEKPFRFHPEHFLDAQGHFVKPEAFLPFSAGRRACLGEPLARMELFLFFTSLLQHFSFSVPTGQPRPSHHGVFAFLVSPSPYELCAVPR
# Assay: Cytochrome panel assay with activity outcomes
# Conditions: recombinant CYP, pro-luciferin dealkylation, luminescence, p450-cyp2d6; series mostly up to 57.1 µM
# % is set by controls: 0 for no effect and ±100 for the full control effect.
SMILES,AC50,"activity, negative = inhibition"
Cc1ccc(CSc2nnc(-c3ccncc3)n2CC2CCCO2)cc1 (configuration not stated),inactive,
COCCNc1nc(-c2ccc(C(=O)N(C)C)cc2)nc2ccccc12,inactive,
CC(=O)N(CC(O)CN(C(C)=O)c1c(I)c(C(=O)NC[C@@H](O)CO)c(I)c(C(=O)NC[C@@H](O)CO)c1I)c1c(I)c(C(=O)NC[C@@H](O)CO)c(I)c(C(=O)NC[C@@H](O)CO)c1I,inactive,
CCCC[C@@H]1CN2[C@H](c3ccc(Br)cc3)[C@@H](C)CC[C@H]2C(=O)O1,,-5.55% [at 11.4 µM]
O=C(N1CCOCC1)N1CCN(c2ccccc2)CC1,inactive,
COCCNc1ncnc2ccc(-c3cccc(NS(C)(=O)=O)c3)cc12,inactive,
CC(C)C[C@H]1C(=O)N2CCC[C@@H]2[C@]2(O)O[C@](NC(=O)[C@H]3C=C4c5cccc6[nH]c(Br)c(c56)C[C@H]4N(C)C3)(C(C)C)C(=O)N12,inactive,
CCC(CC)C(=O)c1c[nH]c(C(=O)NCCCN2CCOCC2)c1,inactive,
O=C(CN1C(=O)c2ccccc2C1=O)NCC(=O)OCC(=O)c1ccc(Br)cc1,inactive,
CCOC(=O)N/N=C1/C[C@@H](O)[C@@H](O)[C@@H]2[C@@H]3C(=O)N(C(C)(C)C)C(=O)[C@H]3CC[C@H]12,,-1.55% [at 11.4 µM]
O=C(O)C1=CCNCC1,inactive,
c1csc(CNc2ccnc(-c3ccc4c(c3)OCO4)n2)c1,501 nM (active),
CCc1ccc(OCC(=O)NNC(=O)CSc2ncnc3sc(C)c(C)c23)cc1,inactive,
CC(=O)/C(=N\N=C(N)N)c1ccccc1,,-4.42% [at 11.4 µM]
COC(=O)N[C@H](c1ccccc1)[C@@]1(C)C[C@@H]1[C@@H](C)C(=O)Nc1ccc2ccccc2c1,31.6 nM (active),
CO[C@]1(NC(=O)[C@H](C(=O)O)c2ccc(O)cc2)C(=O)N2C(C(=O)O)=C(CSc3nnnn3C)CO[C@H]21,inactive,
Cc1ccc(C(=O)Nc2ccc(C(=O)/C=C/c3cccs3)cc2)cc1,inactive,
CCOC(=O)N1CCN(C(=O)c2cc(-c3ccc(F)cc3)[nH]c2C)CC1,inactive,
Cc1ccc(NC(=O)CCSc2nnc3ccccn23)cc1,inactive,
CC1(C)CC(=O)C(CCC(=O)c2ccccc2)C(C)(C)N1 (configuration not stated),891 nM (active),
COCCn1c(C)cc(C2=NNC(=Nc3ccc(F)cc3)SC2)c1C,7940 nM (active),
COC(=O)C/C=C\[C@H](C)[C@H](CO)NS(=O)(=O)c1ccc(C)cc1,,-10.6% [at 11.4 µM]
N#Cc1cccc(NC(=O)N2CC[C@@]3(CCCN(C(=O)c4ccncc4)C3)C2)c1,inactive,

SMILES,AC50,"activity, negative = inhibition"
CC(Sc1nnc(Cc2cccs2)n1C1CCCCC1)C(N)=O (configuration not stated),inactive,
CCC1CC2CC(NC(C)=O)C1C2 (configuration not stated),inactive,
CC(C)CN(Cc1c(O)ccc2c3c(c(=O)oc12)CCC3)CC(C)C,224 nM (active),
COc1ccccc1CNc1ncncc1-c1ccccc1C(F)(F)F,2000 nM (active),
CCOC(=O)c1c(NC(=O)CSc2nnc(C)s2)sc2c1CCCCC2,7940 nM (active),
C=CCn1c(SCC(=O)Nc2ncc(Cc3ccc(Br)cc3)s2)nnc1-c1ccncc1,inactive,
CCOC(=O)C1=C(C)N=C2c3ccccc3C(=O)C2C1c1ccc(C)cc1 (configuration not stated),inactive,
CCOC(=O)c1sc(=N)n(-c2ccc(OC)cc2)c1C,inactive,
COc1ccc(Nc2cc(C(=O)NCCCN3CCN(C)CC3)c3ccccc3n2)cc1,inactive,
CS(=O)(=O)Nc1cccc(-c2ccc3ncnc(NC4CCNCC4)c3c2)c1,inactive,
CCOC(=O)c1c(NC(C)=O)sc2c(OC)cccc12,inactive,
COc1cc2c(cc1OC)C(C(=O)Nc1cccc(C)n1)C(c1cccnc1)N(C)C2=O (configuration not stated),inactive,
CSc1nc(N)c2ncn([C@@H]3O[C@@H](COP(=O)(O)OP(=O)(O)O)[C@@H](O)[C@H]3O)c2n1,inactive,
CC(=O)Nc1ccc(-c2cc(C(=O)O)c3cc4ccccc4cc3n2)cc1,,-6.98% [at 11.4 µM]
COc1ccc(CNc2ncncc2-c2ccccc2C(F)(F)F)c(OC)c1,398 nM (active),
COc1cc(/C=C(/C#N)c2nc3ccccc3[nH]2)ccc1OCC(=O)Nc1ccccc1C,inactive,
CNc1ncnc2c1ncn2[C@@H]1O[C@@H](CO)[C@H](O)[C@@H]1O,inactive,
Cc1ncc([N+](=O)[O-])n1CCOC(=O)NC(NCc1ccccc1)C(Cl)(Cl)Cl (configuration not stated),inactive,
COc1ccc(Oc2ncc3nc(-c4ccc(Cl)cc4)c(=O)n(C)c3n2)cc1,inactive,
O=C(c1cnccn1)N1CCC2(CC1)CN(Cc1nccs1)C2,inactive,
Cc1cc(C)c(-c2noc(C(=O)OC(C)(C)C)c2C(=O)OC(C)(C)C)c(C)c1,inactive,
O=C(O)c1ccccc1-c1ccc(/C=c2\sc3nc4cc(Br)cnc4n3c2=O)o1,inactive,
CN(C)CCCN1c2ccccc2Sc2cnccc21,1580 nM (active),

SMILES,AC50,"activity, negative = inhibition"
Cc1cc(C)n(-c2nc(NC(C)(C)C)nc(NC(C)(C)C)n2)n1,inactive,
CCN1C(=O)C(CC(=O)Nc2ccc(Br)cc2)N(CCCc2ccccc2)C1=S (configuration not stated),10000 nM (active),
CSc1nnc(-c2sc(-c3ccccc3)nc2C)n1C,inactive,
CCNC(=S)NNC(=O)c1cc(C2CC2)nc2ccccc12,inactive,
Cc1ccc(CN2CC34C=CC(O3)C(C(=O)NCc3ccc5c(c3)OCO5)C4C2=O)cc1 (configuration not stated),14100 nM (active),
CN1C(=O)C(CC(=O)Nc2ccc(F)cc2)N(CCCc2ccccc2)C1=S (configuration not stated),2000 nM (active),
C=CCN1C(=NC(=O)CC)SC2CS(=O)(=O)CC21 (configuration not stated),inactive,
CCCN1C[C@H](CSC)C[C@H]2c3cccc4[nH]cc(c34)C[C@@H]21,100 nM (active),
Cc1nn(C(C)C(=O)Nc2ccc(Cl)cn2)c(C)c1[N+](=O)[O-] (configuration not stated),inactive,
CN(C)Cc1ccccc1-c1nc(N(C)Cc2ccco2)c2ccccc2n1,794 nM (active),
Cc1nn(Cc2c(Cl)cccc2Cl)c(C)c1NC(=O)c1cnn2c(C(F)F)cc(-c3ccccc3)nc12,inactive,
N#Cc1c(-c2ccccc2)nc2n(c1=O)CCS2,inactive,
CN1CCN(c2ncc3nc(-c4cn(C)c5ccccc45)c(=O)n(-c4ccccc4)c3n2)CC1,inactive,
COCCNC(=O)CSc1nc2ccc(N3CCOCC3)cc2c(=O)n1Cc1ccc(OC)cc1,inactive,
C/C(=C\c1ccc(C(=O)O)cc1)c1ccc2c(c1)C(C)(C)CCC2(C)C,12.6 nM (active),
CC(C)(C)C(=O)Nc1nnc(SCC(=O)NCc2cccs2)s1,inactive,
Cc1cc2nc3[nH]c4c(Cl)cc(Cl)cc4c3nc2cc1C,,4.24% [at 11.4 µM]
c1cncc(-c2cccnc2)c1,inactive,
N#CC(c1ccc(Cl)cc1)c1nc2ccccc2nc1C(F)(F)F (configuration not stated),inactive,
CCOC(=O)CCN1C(=O)[C@H]2[C@@H]3[C@H](O)[C@H](O)CC(=O)[C@H]3CC[C@H]2C1=O,,-6.39% [at 11.4 µM]
O=C1CCN(S(=O)(=O)c2ccccc2)N1,inactive,
Cc1ccc(S(=O)(=O)N(CC(=O)N2CCN(c3ccc(F)cc3)CC2)C2CCCCC2)cc1,inactive,
Cc1nnc(S(=O)(=O)c2ccc(N=Nc3c(N)nc(N)nc3N)cc2)s1,,18% [at 11.4 µM]

SMILES,AC50,"activity, negative = inhibition"
O=C(NCc1ccco1)c1cc(C(=O)C2CC2)c[nH]1,inactive,
CC(C)(C)c1ccc(-c2nnc(SCc3ccc(Cl)cc3)n2-c2cccc(C(F)(F)F)c2)cc1,,7.38% [at 11.4 µM]
COc1ccccc1NC(=O)C(C/C=C(\C)Cl)C(C)=O (configuration not stated),inactive,
O=C1c2cccc([N+](=O)[O-])c2C(=O)N1c1ncn[nH]1,,10.8% [at 11.4 µM]
CC(C)(C)c1onc(OCP(=O)(O)O)c1C[C@@H](N)C(=O)O,inactive,
CCOC(=O)CSCC(NC(=O)OC(C)(C)C)C(=O)OCC (configuration not stated),inactive,
CCOCC(=O)Nc1c(C(=O)Nc2ccccc2OC)oc2ccccc12,inactive,
COc1ccc(Br)c2c1C[C@H](C(=O)O)CC2,,7.4% [at 11.4 µM]
O=C(CSc1nc(-c2ccccc2)cs1)N1CCc2ccccc21,inactive,
C=CCSc1nnc(NC(=O)COc2ccc3ccccc3c2)s1,inactive,
C[C@@H](N1CCOCC1)[C@@](O)(c1ccccc1)c1ccccn1,,-15% [at 11.4 µM]
CC(C)NC(=O)/C(=N\O)c1ccccc1,inactive,
O=C1C[C@@H](O)[C@@H](O)[C@H]2[C@@H]3C(=O)N(c4cccc(Oc5ccccc5)c4)C(=O)[C@@H]3CC[C@H]12,,-10.1% [at 11.4 µM] and -0.87% [at 11.4 µM]
S=C1SCN(CCN2CCOCC2)CN1Cc1ccccc1,12600 nM (active),
CCOC(=O)c1nc2sc(C)c(C)c2c(=O)[nH]1,inactive,
Cc1noc(C)c1C(=O)N1CCC[C@@]2(CCN(c3ncccn3)C2)C1,inactive,
N[C@H](C(=O)O)c1cccc(O)c1,inactive,
CCCCCc1nnc(NC(=O)C(=O)OCC)s1,inactive,
Cc1cc(=O)oc2cc(O)ccc12,,0.168% [at 25.6 µM]
CC(C)NC(=O)N1CC2(CCN(S(=O)(=O)c3ccccc3)CC2)C1,inactive,
CC(=O)O[C@]1(C(C)=O)CC[C@@H]2[C@@H]3C=C(Cl)C4=CC(=O)[C@H]5C[C@@H]5[C@]4(C)[C@H]3CC[C@]21C,inactive,
CCOc1ccccc1NC(=O)CN1CCC(NC(=O)c2ccccc2)CC1,15800 nM (active),
CCNS(=O)(=O)c1ccc(NC(=O)c2cc(C(F)(F)F)nn2C)cc1,inactive,
